# In PubChem BioAssay (NCI):
# This is part of a sample that, as a whole, favours compounds with a hit. Of some 83,000 tested, about 20% had one in any assay.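 Cell lines were cultured in 96-well plates, exposed to a single compound concentration, and assessed for percent growth 48 hours later.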 Unmarked numbers belong to inactive results. Activity calls are given as the source filed them. How the source made its calls: active means growth percent below 10; inactive means the rest.
# Tests used:
# Assay in all cases: NCI-60 one-dose screen, 48 h (100 = growth as untreated, 0 = no growth, -100 = all killed)
# Settings in all cases: 10 µM unless noted
# SR leukemia = system: SR leukemia
# OVCAR-8 ovarian = system: OVCAR-8 ovarian
# OVCAR-5 ovarian = system: OVCAR-5 ovarian
# SK-OV-3 ovarian = system: SK-OV-3 ovarian
# IGROV1 ovarian = system: IGROV1 ovarian
# OVCAR-3 ovarian = system: OVCAR-3 ovarian
# HS 578T breast = system: HS 578T breast
# NCI/ADR-RES ovarian = system: NCI/ADR-RES ovarian
# BT-549 breast = system: BT-549 breast
# MDA-MB-435 melanoma = system: MDA-MB-435 melanoma
# SW-620 colon = system: SW-620 colon
# MCF7 breast = system: MCF7 breast
# HCT-116 colon = system: HCT-116 colon
# HCC-2998 colon = system: HCC-2998 colon
# KM12 colon = system: KM12 colon
# OVCAR-4 ovarian = system: OVCAR-4 ovarian
# T-47D breast = system: T-47D breast
# RPMI-8226 leukemia = system: RPMI-8226 leukemia
Compound,growth (SR leukemia),growth (OVCAR-8 ovarian) [%],growth (OVCAR-5 ovarian) [%],growth (SK-OV-3 ovarian),growth (IGROV1 ovarian),growth (OVCAR-3 ovarian),growth (HS 578T breast),growth (NCI/ADR-RES ovarian),growth (BT-549 breast),growth (MDA-MB-435 melanoma),growth (SW-620 colon),growth (MCF7 breast),growth (HCT-116 colon),growth (HCC-2998 colon) [%],growth (KM12 colon) [%],growth (OVCAR-4 ovarian) [%],growth (T-47D breast),growth (RPMI-8226 leukemia) [%]
CN(C)CCNC(=O)n1cc(-c2ccncc2)c(-c2cc(O)cc(Cl)c2)n1,29.6%,86.9,106,90.8%,107%,109%,93.3%,100%,102%,51.1%,109%,102%,86.2%,119,106,–,–,–
O=C(O)CSc1ccc(NCc2oc(CO)cc(=O)c2O)cc1,81.8%,102,102,98.7%,105%,110%,90.9%,94.3%,92.8%,116%,105%,93.8%,95.2%,99.9,100,103,–,–
Cc1ccc(C)c2c1SC1=NNC(Oc3ccc(Cl)cc3)=C(C#N)C(=N)N12,113%,108,111,95.7%,87.8%,110%,103%,105%,107%,113%,104%,89.5%,108%,105,109,–,84.4%,–
O=C(CCCCCCN1CC(=O)N2[C@@H](c3ccc(Cl)c(Cl)c3)c3[nH]c4ccccc4c3C[C@H]2C1=O)NO,7.56% (active),50.3,46.3,73.6%,-10.5% (active),35.3%,64.8%,93.3%,63.7%,47.3%,33%,29%,23.2%,61.9,69.8,45.6,–,–
CCCCOc1nc2ccc(C)cc2cc1/C=C/C(=O)/C=C(O)/C=C/c1cc2cc(C)ccc2nc1OCCCC,95.9%,100,102,89.9%,109%,113%,100%,96.8%,90.8%,107%,107%,100%,87.6%,108,102,–,89.2%,–
COc1cc(/C=N/NC(=O)Cn2c(-c3ccc(C)o3)nc3ccccc32)ccc1OCc1ccccc1,74.5%,81.3,88.1,91.7%,94.3%,82%,70.4%,92.6%,92%,96.9%,89.9%,76.2%,71.9%,103,85.1,90,–,–
NC(=S)N1N=C(c2ccc(Cl)cc2)CC1c1cc2ccccc2[nH]c1=O (configuration not stated),82.4%,111,108,104%,101%,119%,112%,108%,102%,104%,108%,95.5%,103%,111,114,100,–,–
COc1ccc(CC2c3cc(OC)c(OC)cc3CC[N+]2(C)CCC(=O)OCCCCCOC(=O)CC[N+]2(C)CCc3cc(OC)c(OC)cc3C2Cc2ccc(OC)c(OC)c2)cc1OC (configuration not stated),–,96.5,103,110%,102%,95.9%,93.4%,78.1%,103%,96.7%,100%,85.2%,88.5%,105,101,89.8,94.5%,96.3
COc1ccc(-c2nc3ccccc3n3cccc23)cc1,–,103,113,122%,47.1%,101%,111%,107%,95.4%,126%,101%,81.9%,92%,110,99,99.8,107%,75.6
O=C(N/N=C/c1ccccc1O)c1ccncc1,49.4%,52.3,–,–,53.8%,18.2%,94.3%,38.1%,57%,82.5%,66.1%,23.1%,48.7%,64.5,34.3,48.9,33.6%,–
CCOC(=O)C1C(=O)C=C(c2cc(OC)c(OC)c(OC)c2)CC1c1sc(N(C)Cc2ccccc2)nc1Cl (configuration not stated),80.8%,–,101,85.2%,95.6%,91.6%,55.9%,86.3%,92.1%,95.1%,95.7%,77.4%,72.6%,105,93.6,86.8,66.6%,–
C=CCN(CC#N)CC=C,93.2%,100,–,116%,120%,119%,121%,115%,116%,101%,107%,95%,98.1%,118,108,–,101%,–
COC(=O)c1ccc2c(c1)nc(-c1ccc(Cl)cc1)n2-c1cc(C(C)(C)C)[nH]n1,–,83.1,121,104%,54.2%,41.9%,53.3%,14.2%,43.9%,-12.3% (active),49.1%,25.1%,28.5%,68.1,34.6,81.4,76.9%,56.8
CCOC(=O)Nc1ccc2nc(N3CCCCCC3)sc2c1,–,32.7,65.7,5.7% (active),49.8%,-20.5% (active),43.7%,0.974% (active),65.7%,7.4% (active),24.5%,19.5%,27.9%,50.3,21.6,57.5,41.6%,19.5
CCCNCCC(C)=O,–,106,101,116%,118%,116%,89.9%,100%,106%,94.7%,97.6%,106%,109%,99.6,112,107,98.7%,108
COc1ccc(Nc2nc(N)nc3c(=O)[nH]ccc23)cc1,–,107,107,107%,87.5%,113%,118%,100%,102%,113%,99.5%,79.7%,83.7%,107,104,111,96.6%,97.3
O=C(CSc1nc2c(n1Nc1ccccc1)-c1ccccc1SC2)Nc1nccs1,82.7%,97.3,–,109%,91.4%,98.6%,93.5%,90.4%,127%,103%,97.5%,96.3%,88.3%,–,102,102,97.6%,–
COc1ccc(C(=O)OC2C(OC3C(O)COC(O[C@H]4C[C@H]5[C@@H]6CC=C7C[C@@H](O)CC[C@]7(C)[C@H]6CC[C@]5(C)[C@H]4[C@H](C)C(=O)CCC(C)C)C3OC(N)=O)OCC(O)C2O)cc1 (some centres not stated),-14.1% (active),–,36.3,-37.2% (active),19.5%,58.3%,-29.9% (active),86.2%,-2.62% (active),-63% (active),-62.1% (active),-21.1% (active),-7.43% (active),52.7,27.4,44.1,1.19% (active),–
Cc1cc(O)ccc1Sc1ccccc1[N+](=O)[O-],–,97.1,99.6,101%,90.6%,96.1%,80%,83%,93.2%,57.7%,90.2%,118%,98.1%,97.5,91.1,90,98.7%,82.5
